Consider 88 molecules from PubChem BioAssay AID1851 (National Center for Advancing Translational Sciences (NCATS), 2009).

About 5,100 (32%) of roughly 16,000 compounds were called active. About 25% were inconclusive and are not listed. Some of the results follow. Unmarked numbers belong to inactive results. The call rests on the fitted dose curve; in most records, active means well fitted curve in the direction sought with a large enough effect; inconclusive means small, poorly fitted or top-dose-only effect, or effect the other way; inactive means no such curve, though single readings can be large or run the other way.

One may read the AC50 as the concentration giving half of the maximal activity seen.
On the % scale 0 is the no-effect control and ±100 the full control effect.

The assay deals with Cytochrome P450 3A4 (Homo sapiens) (UniProt P08684). The assay can be described thus: Cytochrome panel assay with activity outcomes. The settings on record: recombinant CYP, pro-luciferin dealkylation, luminescence, p450-cyp3a4; series mostly up to 57.1 µM.
Cytochrome P450 3A4 (Homo sapiens), sequence (P08684 whole entry, looked up): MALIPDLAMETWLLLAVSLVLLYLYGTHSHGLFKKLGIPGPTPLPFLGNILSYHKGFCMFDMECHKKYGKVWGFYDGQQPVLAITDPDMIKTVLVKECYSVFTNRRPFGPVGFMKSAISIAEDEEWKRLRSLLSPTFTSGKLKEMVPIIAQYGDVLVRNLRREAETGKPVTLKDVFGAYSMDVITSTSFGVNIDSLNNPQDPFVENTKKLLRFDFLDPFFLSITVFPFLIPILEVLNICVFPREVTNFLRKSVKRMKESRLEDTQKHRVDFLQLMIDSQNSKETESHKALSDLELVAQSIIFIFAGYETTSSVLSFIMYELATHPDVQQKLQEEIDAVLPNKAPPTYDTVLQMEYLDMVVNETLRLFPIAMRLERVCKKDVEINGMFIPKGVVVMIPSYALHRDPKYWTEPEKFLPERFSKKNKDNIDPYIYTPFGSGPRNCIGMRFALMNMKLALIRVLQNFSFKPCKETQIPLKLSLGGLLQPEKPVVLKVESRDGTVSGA
In the case of `CC(C)(C)c1ccc(C(=O)Nc2ccc(NC(=O)c3ccco3)cc2)cc1`, the activity, negative = inhibition is 11.7% [at 2.29 µM].

`CCCC1C(=O)N(c2ccccc2)C1c1ccccc1` (stereo not drawn): the activity, negative = inhibition was 1.96% [at 2.29 µM]. As for `c1nc(NCCN2CCOCC2)c2cc(-c3ccc4c(c3)OCO4)ccc2n1`, the half-maximal activity concentration (AC50) was 5.01 µM (active). On the same count and under the same terms, the entry for `CCN1CCc2c(sc(N)c2C(N)=O)C1` is “inactive”; for `CC(=O)N1CC(=O)N(OCc2ccccc2)C1c1ccc(Cl)cc1Cl` (stereo not drawn) it is 10 µM (active).

Regarding `O=C(NCCc1ccccn1)c1cc(C(=O)C2CCCCC2)c[nH]1`, the half-maximal activity concentration (AC50) was 10 µM (active). With `CC(NC(=O)CCSc1nc(-c2ccco2)cc(C(F)(F)F)n1)c1ccccc1` (stereo not drawn), the concentration at half-maximal activity (AC50) is 20 µM (active).

Turning to `C[N+](C)(N)Cc1csc(-c2ccc(Cl)cc2)n1`, the activity, negative = inhibition was -0.841% [at 11.4 µM]. Take `O=c1c2c(nc3c(-c4ccccc4)c[nH]n13)CCC2`: the AC50 result is “inactive”. For `Cc1cnc(CNc2ncnc3ccc(-c4ccccc4CN(C)C)cc23)cn1`, the AC50 entry was “inactive”. Still for that read-out and setting: for `C(=N/Nc1nnc2c(n1)[nH]c1ccccc12)/c1cccnc1` the value was 3.98 µM (active). The same measure, in the same setting: for `Cc1nc(Sc2ccccc2)c(C#N)cc1-c1ccccc1` the value was “inactive”. For the molecule `COc1ccccc1N1CCN(c2nc3c(C)cccn3c(=O)c2C=O)CC1`, the AC50 is 15.8 µM (active).

Consider `O=C(O)CCc1nc(-c2ccccc2-n2cccc2)no1`, for which the AC50 is 2.51 µM (active). As for `COc1ccc(-n2nnnc2-c2cn(C)nc2C(F)(F)F)cc1`, the AC50 result is “inactive”. Same read-out and setting: the figure for `CCS(=O)(=O)Nc1ccc(C2=NN(C(=O)c3ccco3)C(c3ccc(C)cc3)C2)cc1` (stereo not drawn) is 3.98 µM (active); for `COc1ccc(C(=O)Nc2cccc(-c3cnc4ccccc4n3)c2)cc1` it is 2.51 µM (active). As for `Cc1nc2c(C(=O)NCc3ccc4c(c3)OCO4)c[nH]n2c(=O)c1Cc1ccccc1F`, the AC50 is 2.24 µM (active). As to `CC(C)NC1(C(N)=O)CCN(Cc2ccccc2)CC1`, the activity, negative = inhibition was -7.69% [at 11.4 µM]. As for `CC(=O)NC1=NN(c2ccccc2)C(=O)C1`, the AC50 result was “inactive”. For `Cc1cc(Oc2ccccc2)nc(-c2ccccc2)n1`, the AC50 entry is “inactive”. Still for that read-out and setting: for `CCOC(=O)N1CCN(C(=O)C(CC)n2nc(C)c3sc4ccccc4c3c2=O)CC1` (stereo not drawn) the value was 7.08 µM (active); for `Cc1cc(Br)cc(C)c1OCCCCN(C)C`, “inactive”. The same measure, in the same setting: for `O=[N+]([O-])c1ccc(C=Nc2ccc(Cl)cc2Cl)s1` the value was “inactive”. Still for that read-out and setting: the figure for `c1cncc(CNc2ncncc2-c2cccnc2)c1` is 2 µM (active).

For `COc1cnc(-c2ccccc2)nc1Oc1cccc(C)c1`, the AC50 entry is “inactive”. As for `CC1Cc2ccccc2N1C(=O)Cn1cc([N+](=O)[O-])cn1` (stereo not drawn), the AC50 result was “inactive”. In the case of `CCC(C)(C)n1nnnc1C(C(C)C)N(CCCO)Cc1cc2cc(C)ccc2[nH]c1=O` (stereo not drawn), the concentration at half-maximal activity (AC50) is 2 µM (active).

As for `CN(C)C(=O)c1ccc(-n2nc(C(F)(F)F)c3c2CCCC3)cc1`, the activity, negative = inhibition was 5.72% [at 2.29 µM]. Same read-out and setting: for `S=c1nc[nH]c2c1ncn2Cc1ccco1` the value was -14.9% [at 11.4 µM].

For `OC[C@@H]1NC[C@@H](O)[C@H]1O`, the AC50 entry is “inactive”. `O=C(c1ccncc1)N1CCC2(CC1)CN(c1ncccn1)C2`: the AC50 result was “inactive”. As to `C#CCCCO/N=C1/C[C@@H](O)[C@@H](O)[C@@H]2[C@@H]3C(=O)N(CC)C(=O)[C@H]3CC[C@@H]12`, the activity, negative = inhibition is -23.5% [at 11.4 µM]. The same measure, in the same setting: for `CO[C@H]1COC(=O)C/C=C\[C@@H](C)COC(=O)[C@H]2CCCN2C(=O)C/C=C\[C@H]1C` the value was -22.4% [at 11.4 µM]. `CCOc1cc(/C=N/NC(=O)CN2CCCCC2)ccc1OCc1ccccc1`: the activity, negative = inhibition was -6.35% [at 2.29 µM]. For `COc1ccc(C(=O)N2CCC[C@@]3(CCN(c4cccc(-c5ccccc5)c4)C3)C2)cc1`, the AC50 is 3.16 µM (active). Take `CCc1c(C(=O)O)[nH]c2ccc(Br)cc12`: the AC50 result is “inactive”. Still for that read-out and setting: for `Cc1ccc(-n2c(-c3cc(C)n(C)n3)n[nH]c2=S)cc1` the value was 14.1 µM (active). The same measure, in the same setting: for `c1ccc2[nH]c(NC3=NCCC3)nc2c1` the value was “inactive”; for `CCCn1nnnc1NC(=O)c1ccc(C)cc1Cl`, “inactive”; for `CCn1c(-c2ccccc2Cl)nn(CC(=O)Nc2ccccc2OC)c1=S`, 12.6 µM (active). For the molecule `CN1CCCC[C@@H]1CCN1c2ccccc2Sc2ccc(S(C)=O)cc21` (stereo partly drawn), the AC50 entry is “inactive”. In the case of `O=C(COc1ccc(Br)cc1)Nc1ccc([N+](=O)[O-])cn1`, the AC50 result is “inactive”.

Consider `O=C(O)c1nnsc1COCc1ccccc1`, for which the activity, negative = inhibition was -0.287% [at 11.4 µM].

In the case of `Cc1ncc(COP(=O)(O)O)c(C)c1O`, the activity, negative = inhibition was -9.44% [at 11.4 µM]. As for `CCOC(=O)c1c(NC(=O)CCCN2CCOCC2)sc2c1CC(C)(C)OC2`, the AC50 is 7.08 µM (active).

With `COc1ccc(S(=O)(=O)Nc2ccc(F)cc2)c(C)c1C`, the AC50 was 10 µM (active). Consider `CCNC(=S)NNC(=O)c1cc(C2CC2)nc2ccccc12`, for which the activity, negative = inhibition is -10.5% [at 2.29 µM]. Still for that read-out and setting: the figure for `Cc1nn(-c2ccc(Cl)cc2)c2sc(C(=O)c3c(N)n(C)c(=O)n(C)c3=O)cc12` is 7.37% [at 2.29 µM]. In the case of `CCSc1nnc(NC(=O)C(C(F)(F)F)C(F)(F)F)s1`, the AC50 result was “inactive”. On the same count and under the same terms, for `COc1cc(CNCCc2c[nH]c3ccccc23)ccc1OCc1ccccc1F` the value was 7.08 µM (active).

For `OC[C@@H]1O[C@H](n2cnc3c(/C=C(\O)c4ccccc4)ncnc32)[C@H](O)[C@@H]1O`, the activity, negative = inhibition is -15.3% [at 11.4 µM].

As for `Cc1ccc(N(CCC#N)C(=O)CSc2ccc3c(c2)OCCO3)cc1`, the AC50 is 15.8 µM (active). Regarding `CCc1ccc(NC(=S)N2CCN(c3cccc(C(F)(F)F)c3)CC2)cc1`, the AC50 result is “inactive”. As to `O=C1CCCC2=C1C(c1ccc(Cl)cc1)C1C(=O)c3ccccc3C1=N2` (stereo not drawn), the concentration at half-maximal activity (AC50) is 14.1 µM (active). As for `O=C1Nc2ccccc2C(O)(C(=O)NCc2ccc3c(c2)OCO3)N1c1ccc(Cl)c(Cl)c1` (stereo not drawn), the half-maximal activity concentration (AC50) is 0.126 µM (active).

In the case of `CCN(CC)CCC(=O)Nc1ccc2c(c1)N(C(=O)CN(CC)CC)c1ccccc1CC2`, the activity, negative = inhibition is 3.63% [at 2.29 µM]. With `COc1cc(C2C(=O)N(C3CCCC3)CC(=O)N2Cc2ccco2)ccc1OC(C)C` (stereo not drawn), the AC50 is 8.91 µM (active). In the case of `COc1ccccc1CNc1nc(-c2ccc3c(c2)OCO3)nc2ccccc12`, the half-maximal activity concentration (AC50) was 1.26 µM (active). Take `O=c1c2ccccc2nc2n1CCC2`: the AC50 entry was “inactive”. The same measure, in the same setting: for `CCOC(=O)CCCNC(=O)c1cncc(Br)c1` the value was 14.1 µM (active). Consider `O=[N+]([O-])c1cccc(-c2nc(-c3ccccc3)c(-c3cccs3)[nH]2)c1`, for which the activity, negative = inhibition was -13.1% [at 2.29 µM]. With `CCOC(=O)C1=C(C)NC2=C(C(=O)C(C(=O)OCC)C(c3ccc(OC)cc3)C2)C1c1ccccn1` (stereo not drawn), the activity, negative = inhibition was -13.7% [at 2.29 µM].

With `O=C(C1CCN(S(=O)(=O)c2cccc3nsnc23)CC1)N1CCCc2ccccc21`, the AC50 was 14.1 µM (active). Take `Cc1noc(C)c1C(=O)N1CCC[C@@]2(CCN(C(=O)Nc3cccc(F)c3)C2)C1`: the AC50 is 5.01 µM (active).

With `Cc1cc(C)cc(-n2nnnc2SCC(=O)Nc2nc(-c3ccc(Cl)cc3)cs2)c1`, the concentration at half-maximal activity (AC50) was 3.98 µM (active). Same read-out and setting: the entry for `CCOC(=O)[C@H](N)/C=C(\C)CP(=O)(O)O` is “inactive”; for `CCc1cccc(NC(=O)CN(C)S(=O)(=O)c2cnc[nH]2)c1` it is 2.51 µM (active).

In the case of `C=CC[C@@H](C(=O)O)c1ccccc1`, the activity, negative = inhibition is -1.41% [at 11.4 µM]. Still for that read-out and setting: for `C[C@H]1[C@@H](O)[C@@H](C)\C=C/C=C\C=C/C=C\C=C/C=C\C=C/[C@@H](O[C@H]2O[C@@H](C)[C@@H](O)[C@@H](N)[C@@H]2O)C[C@@H]2O[C@](O)(C[C@@H](O)C[C@@H](O)[C@@H](O)CC[C@@H](O)C[C@@H](O)CC(=O)O[C@H]1C)C[C@@H](O)[C@H]2C(=O)O` (stereo in doubt) the value was 12.7% [at 25.6 µM]. Regarding `COc1ccccc1OCC(=O)NNC(=O)c1cnccn1`, the activity, negative = inhibition is 16% [at 2.29 µM]. On to `COc1ccccc1CCn1c(=O)c(-c2cccc(Cl)c2)nc2cncnc21`, for which the AC50 is 6.31 µM (active). Still for that read-out and setting: the entry for `CC(=O)NN1C(=O)c2ccc(Oc3cccc([N+](=O)[O-])c3)cc2C1=O` is “inactive”. With `CCCOc1ccc(OCCNC2CCCC2)cc1`, the activity, negative = inhibition is 10% [at 2.29 µM]. Consider `COc1cc2c(cc1NC(=O)c1cc(-c3cccnc3)nc3ccc(C)cc13)oc1ccccc12`, for which the AC50 is 3.98 µM (active).

Consider `NC(=O)c1cc[n+](CC2=C(C(=O)[O-])N3C(=O)[C@@H](NC(=O)Cc4cccs4)[C@@H]3SC2)cc1`, for which the AC50 result was “inactive”.

As to `COc1ccc(/C=N/NC(=O)CCCOc2ccc(Cl)cc2Cl)cc1[N+](=O)[O-]`, the AC50 was 14.1 µM (active). As to `COc1ccc([C@@H]2CC(=O)c3c(O)cc(O[C@H]4O[C@@H](CO[C@H]5O[C@@H](C)[C@@H](O)[C@@H](O)[C@@H]5O)[C@@H](O)[C@@H](O)[C@@H]4O)cc3O2)cc1O`, the activity, negative = inhibition is -1.85% [at 25.6 µM]. The same measure, in the same setting: for `CC(=O)O[C@]12CC[N@+]3(C)CCCC[C@@H]3[C-]1Nc1ccccc12` the value was 0.352% [at 11.4 µM]. `CO[C@H]1COC(=O)CCC[C@H](C)[C@@H](OC)COC(=O)C/C=C\[C@@H]1C`: the activity, negative = inhibition was -19.5% [at 11.4 µM]. Consider `COc1ccc2cc3cc(C(=O)Nc4ccc5c(c4)OCO5)oc3nc2c1`, for which the concentration at half-maximal activity (AC50) was 0.355 µM (active). As for `Cc1ccc(NC(=O)c2sc3ccccc3c2Cl)nc1`, the AC50 result is “inactive”. Turning to `COCCNC(=O)c1cn(Cc2c(F)cccc2Cl)nn1`, the AC50 entry was “inactive”. In the case of `C[C@H]1C[C@H]2[C@H]3CCC4=CC(=O)C=C[C@@]4(C)[C@]3(F)[C@H](O)C[C@]2(C)[C@@]1(O)C(=O)COP(=O)(O)O`, the activity, negative = inhibition is 7.91% [at 11.4 µM]. `O=C(NC1CCCC1)c1cnn2c(C(F)(F)F)cc(-c3ccco3)nc12`: the half-maximal activity concentration (AC50) was 14.1 µM (active). Regarding `Cc1cccc(CNc2ncncc2-c2ccccc2C)c1`, the concentration at half-maximal activity (AC50) was 0.398 µM (active). With `COc1ccccc1NC(=S)NCCc1ccccc1`, the AC50 was 11.2 µM (active). As to `CC(C)(C)NC[C@H](O)COc1cccc2c1CCCC2=O`, the AC50 entry is “inactive”.
